Hits are enriched below; roughly 1.8% of the tested compounds scored in any of these assays.
ABCB6 inh MLPCN = inhibitors of human ABC transporter ABCB6; fluorescence ratio to DMSO, % at 10 µM; actives 0.19% (n = 360,000); Q9NP58; K562-ABCB6 porphyrin accumulation, flow cytometry, 1 h; active compounds read low; AID 602162;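 active means fluorescence ratio to DMSO below 75%, the collection mean minus 3 SD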;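 further: signal is porphyrin accumulated inside mitochondria; 100% equals median channel fluorescence of DMSO control wells; lower ratio means ABCB6 inhibition with less porphyrin fluorescence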
GSIS activator = GLuc luminescence reporter in INS-1E cells, primary screen for activators of glucose-dependent secretion of insulin | actives 0.61% (n = 370,000) | activation, % at 16.6 µM | INS-1E GLuc reporter insulin secretion, 2-3 h;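 active means lowest replicate activation of at least 40%, so every replicate reaches that level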;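 further: 0% = median of neutral control wells and 100% = median of IBMX positive control wells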
ARNT TACC3 PPI = disrupts binding between human ARNT and TACC3 | Q9Y6A5 | AlphaScreen His-ARNT PAS-B/GST-TACC3 binding, luminescence; TACC3 fragment carries E629A point mutation | inhibition, % at 9.99 µM | actives 0.66% (n = 390,000);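 active means mean inhibition of replicates at least 50% and at least half of replicates each reaching 50%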;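 further: 0% = complete ARNT plus TACC3 wells and 100% = ARNT alone without TACC3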
hiPSC survival = increases survival of single human iPS cells. hiPSC single-cell survival, ATPlite luminescence; 100% = ROCK inhibitor wells, 0% = DMSO. survival enhancement, % at 20 µM. actives 0.044% (n = 360,000). AID 602274; in the data active means survival enhancement above about 18%;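 further: cells exposed to compounds for 16 hours before the ATP read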
CendR NRP1 mod = modulators of CendR peptide binding to human neuropilin-1. FAM-RPARPAR peptide binding to NRP-1, fluorescence polarization. inhibition, % at 25 µM. actives 0.85% (n = 360,000);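 active means inhibition or corrected inhibition above about 18%, plus a signal ratio from 0.5 to 1.5, limit read from the data, passing the limit was not always enough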
Target sequence (O14786 whole entry, looked up): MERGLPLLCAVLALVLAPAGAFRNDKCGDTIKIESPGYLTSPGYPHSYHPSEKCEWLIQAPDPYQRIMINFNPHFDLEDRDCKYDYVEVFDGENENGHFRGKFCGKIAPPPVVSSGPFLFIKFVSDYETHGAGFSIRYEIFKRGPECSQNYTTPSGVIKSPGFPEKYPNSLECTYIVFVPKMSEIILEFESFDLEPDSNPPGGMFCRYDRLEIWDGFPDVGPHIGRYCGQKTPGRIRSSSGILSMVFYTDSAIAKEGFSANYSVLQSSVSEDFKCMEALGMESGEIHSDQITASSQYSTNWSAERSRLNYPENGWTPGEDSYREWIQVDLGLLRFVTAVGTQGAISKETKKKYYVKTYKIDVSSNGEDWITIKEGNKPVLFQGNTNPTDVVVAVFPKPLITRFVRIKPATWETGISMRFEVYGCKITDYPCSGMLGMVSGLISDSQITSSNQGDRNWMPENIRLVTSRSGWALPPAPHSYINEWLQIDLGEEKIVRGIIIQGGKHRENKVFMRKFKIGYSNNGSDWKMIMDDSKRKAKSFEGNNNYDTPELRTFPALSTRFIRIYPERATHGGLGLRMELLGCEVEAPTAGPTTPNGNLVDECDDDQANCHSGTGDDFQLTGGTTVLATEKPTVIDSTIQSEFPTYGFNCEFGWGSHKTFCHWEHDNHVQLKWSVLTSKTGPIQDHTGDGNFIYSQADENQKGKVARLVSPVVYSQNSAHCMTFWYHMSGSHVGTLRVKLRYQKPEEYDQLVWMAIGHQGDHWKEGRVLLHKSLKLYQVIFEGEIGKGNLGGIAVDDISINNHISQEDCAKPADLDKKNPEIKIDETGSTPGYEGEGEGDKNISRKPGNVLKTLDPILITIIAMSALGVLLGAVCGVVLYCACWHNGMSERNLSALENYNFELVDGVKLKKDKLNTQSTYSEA
* = called active by the depositor; · = no result shown.

SMILES	ABCB6 inh MLPCN	GSIS activator	ARNT TACC3 PPI	hiPSC survival	CendR NRP1 mod
CO[C@@H]1CN(C)C(=O)c2ccc(NC(=O)C3CC3)cc2OC[C@H](C)N(C(=O)NC(C)C)C[C@@H]1C	·	4.4	-3.4	·	·
CO[C@H]1CN(C)C(=O)c2ccc(NS(=O)(=O)c3ccc(Oc4ccccc4)cc3)cc2OC[C@@H](C)NC[C@H]1C	·	6.7	-4.1	·	·
CC(NC(=O)COC(=O)c1ccccc1Nc1ccccc1)c1ccccc1 (centres undefined)	99.0	84.7*	-6.0	-3.3	7.6
CNC(=O)C[C@@H]1CC[C@H]2[C@@H](COc3ccc(NC(=O)c4ccc(F)cc4)cc3C(=O)N2C)O1	·	1.4	-8.8	·	·
O=C(COc1ccc2c3c(c(=O)oc2c1)CCCC3)NCCN1CCOCC1	96.0	-0.4	3.6	0.5	24.5*
COCc1cn(CC[C@H]2CC[C@H](NC(=O)c3ccccc3)[C@H](CO)O2)nn1	·	9.8	-6.4	·	·
COc1ccc(C(=O)/C=C2/c3ccccc3CC(C)(C)N2C)cc1OC	96.0	41.0*	-5.4	-1.6	4.2
OC(CCc1ccncc1)c1ccccc1 (centres undefined)	95.0	-0.1	-9.7	0.5	-2.9
CC(=O)Oc1c(Cl)cc(Cl)cc1/C=C/c1ccc2ccccc2n1	115.0	·	0.6	-0.8	4.5
CCC(=O)N1[C@@H](CO)[C@@H](c2ccccc2)C12CN(Cc1cccnc1)C2	·	6.9	·	·	·
COc1cc(/C=C/C(=O)OCC(=O)Nc2ccc3c(c2)OCO3)ccc1O	102.0	2.2	2.0	0.3	-4.5
Cc1cc(C)n(-c2nnc(C)c(=O)[nH]2)n1	93.0	-1.5	60.0*	-0.8	-5.1
CCOC(=O)COc1nc2ccc(Br)cc2c(-c2ccccc2)c1C(C)=O	93.0	7.7	-3.9	-0.3	0.0
O=C(Nc1nnc(-c2ccco2)o1)c1ccc(S(=O)(=O)N2CCCC2)cc1	100.0	4.1	44.5	1.4	0.7
Cc1ccccc1C(=O)Nc1nnc(-c2ccc(C(C)(C)C)cc2)s1	97.0	137.0*	-4.6	-0.2	-1.5
CC(C)CC#Cc1ccc2c(c1)O[C@H](CN(C)CC1CCOCC1)[C@H](C)CN([C@H](C)CO)S2(=O)=O	·	-1.1	13.1	·	·
CC(=O)Nc1ccc(S(=O)(=O)N2CCN=C2SCc2cccnc2)cc1	104.0	5.9	1.5	-3.8	28.6*
COc1ccc(CNc2nn3c(-c4cccc(C(=O)N(C)C)c4)cnc3s2)cc1	94.0	25.9	·	0.3	29.9*
O=[N+]([O-])c1cc(F)c2cccnc2c1O	97.0	-8.7	70.5*	-0.5	-2.9
Cc1ccc(S(=O)(=O)N2C[C@H]3[C@H]4C(=O)N(c5ccccc5)C(=O)[C@H]4CC(=O)[C@H]3[C@@H]2c2ccccc2F)cc1	102.0	12.6	·	-1.3	25.0*
Cc1c(N/N=C(\C#N)C(=O)c2ccc(Cl)cc2)c(=O)n(-c2ccccc2)n1C	94.0	-13.7	59.7*	-0.4	4.1
CCOC(=O)[C@@H]1[C@H]2COc3ccccc3[C@H]2N2C(=O)N(c3ccc(C)cc3)C(=O)[C@]12C	103.0	-8.6	-1.7	-1.8	2.7
COc1ccc(/C=C2\N=C(c3ccccc3)N(c3ccc(C(=O)O)cc3)C2=O)cc1OC	107.0	71.0*	2.7	1.4	-21.4
C[C@@H]1CCCCO[C@@H](CN(C)Cc2ccccc2)[C@@H](C)CN([C@@H](C)CO)C(=O)c2cc(NC(=O)Nc3ccc(F)cc3)ccc2O1	·	-11.5	-1.5	·	·
Cc1ccc(C(=O)CSC2=C(C#N)C(c3ccco3)C3=C(CCCC3=O)N2)cc1 (centres undefined)	105.0	·	0.9	-1.4	1.5
SMILES	ABCB6 inh MLPCN	GSIS activator	ARNT TACC3 PPI	hiPSC survival	CendR NRP1 mod
C=CCNc1nc(Cl)nc(Nc2ccc(OC)cc2)n1	103.0	64.9*	-2.2	-1.2	-4.6
CO[C@H]1CN(C)C(=O)c2ccc(NC(=O)C3CC3)cc2OC[C@@H](C)N(C(=O)C2CCOCC2)C[C@H]1C	·	4.6	-0.4	·	·
COc1ccc(-c2csc(NC(=O)CN3C(=O)C4CCCCC4C3=O)n2)cc1OC (centres undefined)	95.0	9.4	3.4	-0.2	9.0
COc1ccc(N2CCN(C(=O)c3cn(C)c(=O)c4c3c3ccccc3n4C)CC2)cc1	95.0	·	14.0	2.7	-7.3
O=C(N/N=C/c1ccccn1)C1CC1	99.0	·	-11.7	-1.1	2.9
Cc1ccc(OCC(=O)NC(C)c2ccccc2)cc1 (centres undefined)	93.0	46.9*	-0.4	-0.1	4.6
CCC(=O)N1CC2(C1)CN(Cc1ccc(OC)cc1)[C@@H](CO)c1[nH]c3cc(OC)ccc3c12	·	25.2	·	·	·
